TDP1 cell noCPT: qHTS for Inhibitors of human tyrosyl-DNA phosphodiesterase 1 (TDP1): qHTS in cells in absence of CPT. DT40 Tdp1-/- hTDP1 cells, no CPT, ATP luminescence, 48 h. Potency, µM (doses to about 46.2 µM), actives largely listed as inhibitors. 15% of 420,000 active; also: nearly all actives have a fitted effect of over 55% in size
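Camptothecin absent (DMSO only). Human TDP1-complemented DT40 knockout cells, 400 cells/well, 37 °C for minimum 48 hr; ATP measured via CellTiter-Glo, 30 min dark incubation, luminescence.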
HT1080-NT tox: kills 2HG-producing HT-1080-NT fibrosarcoma cells; HT-1080-NT fibrosarcoma viability, CellTiter-Glo ATP luminescence, 48 h; Potency, µM (doses to about 46.1 µM), most hits filed as cytotoxic; 1.6% of 360,000 active; AID 686970;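 also: NT is the 2HG producing partner of a matched IDH1 knockdown line; nearly all actives have a fitted effect of over 55% in size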
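Luminescent CellTiter-Glo readout after 48 hours of compound exposure at 37 degrees C defined viability of HT-1080-NT cells. Activity was normalized to DMSO wells and cell-free media wells; concentration-response curves were fitted and assigned curve classes.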
IL1B secr inh: inhibitors of inflammasome signaling (IL-1 beta secretion) | THP-1 LPS/ATP IL-1B secretion, AlphaLISA, 16 h; hits give low values | activity change, % at 57.5 µM | 4.7% of 360,000 active | AID 743279; in the data active = activity change below about -50%; inconclusive = mostly about -30% to -49%
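THP-1 cells pretreated 1 hr with compounds (up to 57.5 uM final), then stimulated with LPS (250 ng/mL final) plus ATP (1.25 mM final); secreted IL-1B measured by AlphaLISA after 16 hr, decreased signal indicating inhibition.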
HT1080 IDH1KD tx: kills HT-1080 cells with IDH1 knockdown | 2% of 360,000 active | Potency, µM (series often up to 46.1 µM), hits mostly cytotoxic | HT-1080 IDH1 knockdown viability, ATP luminescence, 48 h
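After a 2 h attachment period, IDH1KD HT-1080 cells took pin-transferred compound for 48 h at 37 °C; ATP-based luminescence after 10 min room-temperature reagent incubation reported viability.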
TDP1 cell CPT: growth inhibition of DT40 Tdp1-/-;hTDP1 cells with camptothecin (screen for TDP1 inhibitors). AID 686979. chicken DT40 Tdp1-/-;hTDP1 cells + 20 nM CPT, ATP luminescence, 48 h. 12% of 420,000 active. Potency, µM (series often up to 46.2 µM), most hits filed as inhibitors; also: nearly all actives have a fitted effect of over 55% in size
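Chicken DT40 Tdp1-/- cells stably complemented with human TDP1 were seeded at 400 cells/well in medium containing 20 nM camptothecin, exposed to pin-transferred compounds, and grown at 37 °C for at least 48 hr. Viability was read as ATP luminescence.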
Numbers stand for hits; – = inactive; ? = inconclusive; · = no result given. An excerpt weighted towards active compounds, which were near 19% of everything screened. Unless noted, calls follow the shape of the dose curve; as a rule, active = well fitted curve in the direction sought with a large enough effect; inconclusive = small, poorly fitted or top-dose-only effect, or another doubt; inactive = no such curve, though single readings can be large; an effect the other way counts as inactive or inconclusive.

SMILES | TDP1 cell noCPT | HT1080-NT tox | IL1B secr inh | HT1080 IDH1KD tx | TDP1 cell CPT
S=C(Nc1ccccc1)Nc1ccc(Br)cn1 | 3.66µM | – | – | – | 6.51µM
CC(C)NC(=O)c1onc(CSc2ccc(Cl)cc2)c1C(=O)NC(C)C | – | – | ? | – | ?
COc1cc(/C=C(\C#N)C(=O)Nc2ccc(C)cc2)ccc1OCc1cc(=O)n2nc(C)sc2n1 | – | · | · | · | –
Cc1c(N)cc(S(=O)(=O)O)cc1NC(=O)c1cccc([N+](=O)[O-])c1 | – | – | – | – | –
CCO[C@H]1OC(C(=O)NCc2ccccc2)=C[C@@H](C2CCCCC2)[C@@H]1CCCO | 16µM | – | – | – | 18µM
O=C(NCc1ccco1)c1cccnc1Cl | – | – | – | – | –
CC(C)SCCCOc1ccc(C(C)(C)C)cc1 | ? | – | – | – | –
O=C(N/N=C/c1ccc(Cl)cc1)c1n[nH]c2c1CCCC2 | 0.92µM | 0.411µM | – | 0.517µM | 0.581µM
O=C(N/N=C/C(Cl)=C/c1ccccc1)c1ccco1 | ? | – | – | – | ?
CCCC(=O)N1CCC1(C)C(=O)Nc1ccc(OC(F)F)cc1 (configuration not stated) | – | – | – | – | –
Cc1cc(CNC(=O)c2cccc([N+](=O)[O-])c2C)c2ccccc2n1 | 12µM | – | – | – | 10µM
CCCCCCOc1ccc(N2C(=O)CC(SC(=NCC)NCC)C2=O)cc1 (configuration not stated) | – | – | – | – | –
COc1ccccc1-c1cc2nc(C)c(CCC(=O)NCCc3ccc(SC)cc3)c(C)n2n1 | 21µM | · | · | · | ?
CC(C)CNC(=S)N1CCC(c2nc(-c3ccc(F)cc3)no2)CC1 | 21µM | ? | – | ? | 21µM
CC(=O)Nc1ccc(S(=O)(=O)N(C)c2ccc(OCC(=O)NCCc3ccccc3F)cc2)cc1 | ? | – | ? | – | ?
COc1ccc(-c2noc(CCC(=O)NC3CCN(Cc4ccccc4)CC3)n2)cc1 | 11.6µM | – | – | – | ?
COc1c(Cl)cc(Cl)cc1C(=O)Nc1ccc(CN2CCOCC2)cc1 | ? | – | -58.2 | – | 16.4µM
CC(=O)OC1(C)C=Cc2ccccc2C1=NS(=O)(=O)c1ccccc1 (configuration not stated) | 23.1µM | – | – | – | ?
O=C(CSC1=Nc2ccccc2C2=NC(Cc3ccccc3)C(=O)N12)Nc1ccccc1F (configuration not stated) | ? | · | · | · | 23µM
COc1cc2c(cc1OC)C(CC(=O)O)N(C(=O)Nc1cc(OC)c(OC)c(OC)c1)CC2 (configuration not stated) | ? | · | · | · | 3.7µM
CCCCC(=O)N1CCN(c2nc3ccc(Cl)cc3s2)CC1 | ? | ? | – | ? | 16.4µM
COc1cc(C(=O)COC(=O)c2cc([N+](=O)[O-])ccc2N2CCOCC2)ccc1OC(F)F | ? | – | ? | – | ?
COc1ccc(NC(=O)CSc2nc(-c3cccc(C)c3)[nH]c2-c2ccccc2)cc1OC | 6.5µM | · | · | · | 9.2µM
O=C(NCc1nnc(SCC(=O)N2CCCCCC2)o1)c1ccco1 | – | – | – | – | –
COC(=O)Cc1[nH]n(-c2nc3ccccc3s2)c(=O)c1C(C)=Nc1ccc(Cl)cc1 | 21µM | ? | – | – | 10µM
SMILES | TDP1 cell noCPT | HT1080-NT tox | IL1B secr inh | HT1080 IDH1KD tx | TDP1 cell CPT
CC/C(C)=N\N=C\c1c(O)n(CC)c2cc(C3=NNC(=O)CC3)ccc12 | 6.5µM | – | – | – | 10µM
Cc1nc2ccc(NC(=O)N3CCOCC3)cc2s1 | – | – | – | – | –
Cc1ccc(S(=O)(=O)C=CS(=O)(=O)c2ccc(C)cc2)cc1 | 0.73µM | ? | – | ? | 1µM
CC1(NC(=O)CCc2nc3ccccc3c(=O)[nH]2)CCS(=O)(=O)C1 (configuration not stated) | – | ? | – | – | –
O=C(CCS(=O)(=O)c1ccccc1)Nc1nc2c(s1)COc1ccccc1-2 | 4.6µM | – | – | – | 4.1µM
Cc1cc2cc(CN(Cc3ccco3)C(=O)C3CCCCC3)c(=O)[nH]c2cc1C | ? | – | – | – | –
Cc1nn(C)cc1S(=O)(=O)Nc1ccccc1Br | – | – | – | – | –
CCCN=C(C)c1c(-c2ccccc2)[nH]n(-c2nc3ccccc3s2)c1=O | 26µM | – | – | – | ?
CCCCN(C(=O)c1oc2ccc(OCC)cc2c1C)c1c(N)n(CCCC)c(=O)[nH]c1=O | ? | – | – | – | –
COc1ccc(NC(=O)CS(=O)(=O)Cc2nc(-c3ccc(C)cc3)oc2C)cc1 | – | – | – | ? | –

Screens as filed in PubChem BioAssay.
